Screening data as filed in PubChem BioAssay.
BJeLR viability: BJeLR cell viability loss; BJeLR (HRASV12) viability, CellTiter-Glo ATP luminescence, 48 h; inhibition, % (no concentration beside the values); 300,000 compounds, 0.17% hits; AID 1554; in the data active = inhibition above about 50%
MazF activator: MazEF (E. coli) toxin RNase activation; 350,000 compounds, 0.32% hits; P0AE70; FAM/BHQ RNA-DNA oligo cleavage fluorescence, 5 h; activation, % at 20 µM; in the data active = activation above about 50%
PrP 5UTR inh: suppresses PrP 5' UTR mRNA reporter expression; 340,000 compounds, 0.35% hits; inhibition, % (no concentration beside the values); cell-based PrP 5' UTR mRNA reporter, plate reader; in the data active = inhibition above about 52%
PrPC TRFRET: reduces human prion protein on the cell surface; AID 720596; P04156; 370,000 compounds, 0.43% hits; cell surface PrPC, TR-FRET read-out; inhibition, % at 13.8 µM; in the data active = inhibition above about 24%
PrPC confirm: cell surface PrPC inhibition, TR-FRET confirmation; shares compounds with PrPC TRFRET; cell surface PrPC level; inhibition, % at 13.8 µM; 1,500 compounds, 65% hits; AID 743200; in the data active = inhibition above about 25%
LD9 cytotox: counter-screen for PrPc inhibitors: cytotoxicity in LD9 cells | shares compounds with PrPC TRFRET | luminescence viability | inhibition, % at 13.8 µM | 1,500 compounds, 29% hits | AID 743201; in the data active = inhibition above about 9.5%
Large screens that a line does not name were inactive (follow-up assays come after a bar, where shown); ! = not confirmed by another sample. The list is not random: actives were taken first. Their share in the collection is about 1.1%.

Cc1ccc2[nH]c3c(c2c1)CCCC3C(N)=O (stereo not drawn)	none
Cc1nn(-c2ccccc2)c2sc(C(=O)NCc3ccc(F)cc3)cc12	none (no result: BJeLR viability, MazF activator, PrP 5UTR inh)
O=C(NCCc1c[nH]c2ccccc12)OCc1cn(-c2cccc(Cl)c2)nn1	none (no result: BJeLR viability, MazF activator, PrP 5UTR inh)
N#Cc1c(N)n(C2OC(CO)C(O)C2O)c2ncnc(N)c12 (stereo not drawn)	PrPC TRFRET 26.5 (no result: BJeLR viability) | PrPC confirm 30.1 | LD9 cytotox 33.8
O=S(=O)(c1ccc(C(F)(F)F)cc1)N1CCCc2nc(-c3ccccc3)ccc21	none (no result: BJeLR viability, MazF activator, PrP 5UTR inh)
C=CCNC(=O)c1onc(CSc2ccc(OC)cc2)c1C(=O)O	PrPC TRFRET 36.8 | PrPC confirm inactive | LD9 cytotox inactive
CCOc1ccc(NC(=O)C2CCCN(S(=O)(=O)c3ccc4c(c3)C(C)(C)C(=O)N4C)C2)cc1 (stereo not drawn)	PrPC TRFRET 39 (no result: BJeLR viability, MazF activator, PrP 5UTR inh) | PrPC confirm 33 | LD9 cytotox inactive
O=C(C1CC1)n1ccc2ccc(-c3ccc4ccn(Cc5ccccc5)c4c3)cc21	none (no result: BJeLR viability, MazF activator, PrP 5UTR inh)
CCC[C@@H](CNC)NC[C@H](Cc1ccccc1)NCCCCc1ccccc1	none
Brc1c(CSc2nc3ccccc3o2)nc2ncccn12	PrPC TRFRET 49.0 | PrPC confirm 47.4 | LD9 cytotox inactive
O=Cc1ccc2ccc3cccnc3c2n1	none
CCN1C(=O)C2(C(C(=O)c3cc4ccccc4o3)=C(O)C(=O)N2CCCN2CCOCC2)c2ccccc21 (stereo not drawn)	PrPC TRFRET 72 | PrPC confirm 99 | LD9 cytotox inactive
CCN(CC)C(=O)CC[C@@H]1CC[C@]2(CCCN(C(=O)c3ccccc3)C2)O1	none (no result: BJeLR viability, MazF activator, PrP 5UTR inh)
NC(c1csc(NC(=O)Nc2cccc(Cl)c2)n1)C1CCCCC1 (stereo not drawn)	PrPC TRFRET 26 (no result: BJeLR viability, MazF activator, PrP 5UTR inh) | PrPC confirm inactive | LD9 cytotox inactive
CCOC(=O)C1=C(C(=O)OCC)C2N(Cc3ccc(C#N)cc3)c3ccccc3[C@@]23C[C@@H](C(=O)OC)N(S(=O)(=O)c2ccccc2C)C3=N1 (stereo partly drawn)	none (no result: BJeLR viability, MazF activator, PrP 5UTR inh)
CCn1c(=N)c(S(=O)(=O)c2ccc(C)cc2)cc2c(=O)n3ccccc3nc21	none (no result: MazF activator, PrP 5UTR inh)
COC(=O)C1=C(C)NC(C)=C(C(=O)OC)C(N2C(=O)CCC2=O)C1 (stereo not drawn)	none (no result: BJeLR viability, MazF activator, PrP 5UTR inh)
O=C1NC(c2ccc(Br)cc2)c2c(-c3ccccc3)n[nH]c21 (stereo not drawn)	none (no result: BJeLR viability, MazF activator, PrP 5UTR inh)
CC(=O)c1sc(NC(=O)Cc2c(F)cccc2Cl)nc1C	PrPC TRFRET 40.9 | PrPC confirm 43.5 | LD9 cytotox inactive
O=C(COc1ccc2ccccc2c1Br)NNC(=O)Nc1ccccc1	none
CCc1cc2cccc(C)c2nc1SCC(=O)NNC(=O)c1ccco1	PrPC TRFRET 71 | PrPC confirm 98 | LD9 cytotox inactive
CCOc1ccc(N2C(=O)CC(Sc3nc(-c4cccs4)cc(C(F)(F)F)c3C#N)C2=O)cc1 (stereo not drawn)	PrPC TRFRET 24.8 | PrPC confirm inactive | LD9 cytotox inactive
Cc1cc2cc(CNC(=O)Nc3cccc(Cl)c3)ccc2n1C	PrPC TRFRET 35.4 | PrPC confirm 44.0 | LD9 cytotox inactive
Cc1ccc(NS(=O)(=O)c2ccc3c(c2)NC(=O)CCS3)cc1C	PrPC TRFRET 25 | PrPC confirm inactive | LD9 cytotox 27
COC(=O)CSc1ccnc2cc(Cl)ccc12	PrPC TRFRET 68.1 | PrPC confirm 91.9 | LD9 cytotox inactive
CCOC(=O)c1sc(NC(=O)Cc2c(F)cccc2Cl)nc1C	none
COC(=O)[C@]12C[C@H](CC(=O)NCc3ccc(OC)c(OC)c3)C(=O)N(Cc3ccc4c(c3)OCO4)C1=C[C@H](COCc1ccccc1)O[C@@H]2C	none (no result: BJeLR viability, MazF activator, PrP 5UTR inh)
COC(=O)[C@]12C[C@H](CC(=O)NCCC(C)C)C(=O)N(Cc3cccc4ccccc34)C1=C[C@H](COCc1ccccc1)O[C@@H]2C	none (no result: BJeLR viability, MazF activator, PrP 5UTR inh)
COc1c(F)cc2[nH]c3c(c2c1F)CCNC3=O	PrPC TRFRET 30.2 | PrPC confirm inactive | LD9 cytotox inactive
Cc1cc(N2CCN(CC(C)(C)O)C[C@@H]2C)ccc1N1CCN(CC(C)(C)O)[C@@H](C)C1	none (no result: BJeLR viability, MazF activator, PrP 5UTR inh)
S=c1[nH]nc(-c2cccc(Br)c2)o1	PrPC TRFRET 25.0 | PrPC confirm 36.1 | LD9 cytotox inactive
COc1ccc(-c2ccc3c(n2)CCCN3S(=O)(=O)c2ccccc2)cc1	none (no result: BJeLR viability, MazF activator, PrP 5UTR inh)
CCN(CC)C(=O)C1CCCc2c1[nH]c1ccc(Cl)cc21 (stereo not drawn)	PrPC TRFRET 26.4 | PrPC confirm inactive | LD9 cytotox inactive
CCOc1ccccc1-c1n[nH]c(=S)o1	PrPC TRFRET 26.9 | PrPC confirm 25.1 | LD9 cytotox inactive
CCC(=O)N1N=C(c2cccs2)CC1c1ccc(C)cc1 (stereo not drawn)	none
CN(Cc1ccccc1)C(=O)OCc1cn(Cc2ccc(F)cc2)nn1	none (no result: BJeLR viability, MazF activator, PrP 5UTR inh)
CN1C(=O)C(C)(C)c2cc(S(=O)(=O)N3CCC(C(=O)Nc4ccc(Cl)cc4)CC3)ccc21	none
